Several values for one entry are separate records, joined by “and”; a condition that tells them apart may be missing. Equal values may be shown once. Results filed as inconclusive are left out. Activity calls are given as the source filed them.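 The calls were made as follows, unless noted: active = compounds killing one labelled cell type while sparing the other, by normalised counts and ratio limits, not self-fluorescent; inactive = the rest.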
Experiments:
[1] = stimulators of insulin release from INS-1E, primary screen, cell-based, 5 mM glucose, NPC library (AID 1117329;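 active = compound raises insulin release from rat beta cells at 5 mM glucose, no numeric limit stated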); settings: rat INS-1E insulin secretion, at 10 µM, stronger effect = higher value
[2] = growth inhibition of GSK3B-pretreated HCT116 cells – cell-based, CellTiter-Glo, 0.2 to 20 µM (AID 1117336;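 active = compounds lowering colon cancer cell viability after pretreatment blocking the GSK3B kinase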); settings: HCT116 viability after GSK3B inhibitor, at 20 µM, stronger effect = higher value
[3] = inhibition of endothelial tube formation, primary screen, imaging, VEGF stimulated, CD31 staining, tube area, NPC library (AID 1117340;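 active = compound that reduces growth-factor-driven endothelial tube area in a mixed cell culture, no cutoff stated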); settings: VEGF-stimulated ADSC/ECFC co-culture, at 10 µM, stronger effect = higher value
[4] = GLP1 release stimulators, primary, NCI-H716, NPC library (AID 1117341;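 active = compound raises GLP1 secretion from the human gut endocrine cells, with no numeric limit stated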); settings: NCI-H716 cells, at 10 µM, stronger effect = higher value
[5] = HCT116 colon cancer cell growth inhibition, primary screen, CellTiter-Glo luminescence, NPC library (AID 1117342;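 active = compounds that lower survival of HCT116 colon cancer cells in the luminescence readout, no numeric limit stated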); settings: at 20 µM (top of the series)
[6] = reduced SW480 viability measured with CellTiter-Glo, NPC library, primary (AID 1117343;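 active = compounds that lower viability of the colon cancer cells in the luminescence readout, with no numeric limit stated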); settings: CellTiter-Glo luminescence; at 20 µM (top of the series)
[7] = NPC library primary testing for decreased DLD-1 cell viability via CellTiter-Glo (AID 1117346;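 active = compounds that lower survival of DLD-1 colon cancer cells in the luminescence readout, no cutoff given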); settings: DLD-1 viability, CellTiter-Glo luminescence; at 20 µM (top of the series)
[8] = molecular target: 6-phosphogluconate dehydrogenase, decarboxylating (Homo sapiens) (UniProt P52209); assay: inhibition of human phosphogluconate dehydrogenase – biochemical, recombinant enzyme, NADPH absorbance, primary screen (AID 1159550;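 active = at least 20% inhibition of 6-phosphogluconate dehydrogenase activity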); settings: recombinant 6PGD, NADPH absorbance 341 nm; at 10 µM; stronger effect = higher value
[9] = EMT-state selective cytotoxicity in co-culture – imaging, PC-3E GFP, TEM4-18 mCherry, primary screen (AID 1345086); settings: PC-3E GFP / TEM4-18 mCherry co-culture, imaging cell counts, at 1 µM; for red/green cell ratio (normalised): actives lie on both sides, counts scaled to control wells, 1 = unselective;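 as to all read-outs here: cells exposed to compound for 72 h before imaging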;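 as to red/green cell ratio (normalised): normalised mesenchymal count divided by normalised epithelial count so high means epithelial killing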
[10] = viability loss in pontine glioma line – cell-based, SU-DIPG-XVII, MIPE5.0, CellTiter-Glo, qHTS, dose response (AID 1347060; cut-off not given, nearly all actives have AC50 up to about 26 µM;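 as to AC50: cells exposed to compound for 48 hours before viability readout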); settings: CellTiter-Glo ATP luminescence
[11] = viability loss in pontine glioma line – cell-based, SU-DIPG-IV, MIPE4.0, CellTiter-Glo, qHTS, dose response (AID 1347063; cut-off not given, nearly all actives have AC50 up to about 30 µM;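 also: compound exposure lasted 48 hours before the viability readout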); settings: CellTiter-Glo ATP luminescence
[12] = viability loss in pontine glioma line – cell-based, JHH-DIPG-1, MIPE4.0, CellTiter-Glo, qHTS, dose response (AID 1347062; cut-off not given, nearly all actives have AC50 up to about 27 µM;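 as to AC50: cells exposed to compound for two days before readout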); settings: JHH-DIPG-1 viability, CellTiter-Glo ATP luminescence
[13] = viability loss in pontine glioma line – cell-based, SU-DIPG-XIII, MIPE5.0, CellTiter-Glo, qHTS, dose response (AID 1347064; cut-off not given, nearly all actives have AC50 up to about 23 µM); settings: CellTiter-Glo ATP luminescence
[14] = viability loss in pontine glioma line – cell-based, SU-DIPG-XIII, MIPE4.0, CellTiter-Glo, qHTS, dose response (AID 1347061; cut-off not given, nearly all actives have AC50 up to about 37 µM;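 also: cells exposed to compound for 48 hours before readout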); settings: CellTiter-Glo ATP luminescence
[15] = measured here: epithelial PC-3E GFP cell survival
[16] = measured here: mesenchymal TEM4-18 mCherry cell survival

6-phosphogluconate dehydrogenase, decarboxylating (Homo sapiens), sequence (P52209 whole entry, looked up): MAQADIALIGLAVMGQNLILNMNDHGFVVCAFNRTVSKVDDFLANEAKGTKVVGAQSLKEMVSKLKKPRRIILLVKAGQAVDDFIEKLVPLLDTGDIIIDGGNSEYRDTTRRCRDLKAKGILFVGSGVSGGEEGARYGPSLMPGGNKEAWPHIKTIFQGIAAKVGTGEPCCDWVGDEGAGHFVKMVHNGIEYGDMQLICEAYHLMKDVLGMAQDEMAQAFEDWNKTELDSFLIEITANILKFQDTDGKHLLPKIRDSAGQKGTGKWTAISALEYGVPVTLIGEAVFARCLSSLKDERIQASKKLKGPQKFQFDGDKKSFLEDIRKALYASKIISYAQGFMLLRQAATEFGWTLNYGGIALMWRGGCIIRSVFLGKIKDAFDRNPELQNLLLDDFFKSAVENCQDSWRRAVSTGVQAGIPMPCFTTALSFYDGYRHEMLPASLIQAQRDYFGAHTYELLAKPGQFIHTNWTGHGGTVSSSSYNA

COC(=O)Nc1nc2ccc(Sc3ccccc3)cc2[nH]1
0.25: normalised cell number [9, 15]
0.26: normalised cell number [9, 16]
active: viability decrease [2] 48% | tube area decrease [3] 103% | GLP1 secretion stimulation [4] 48.3% | inhibition of viability [5] 94.4% | viability decrease (inhibition) [6] 81.8% | viability decrease (inhibition) [7] 45.8% | AC50 [10] 0.934 µM | AC50 [11] 2.64 µM
inactive: insulin secretion stimulation [1] 1.1% | inhibition [8] 10.3% | red/green cell ratio (normalised) [9] 1.07

CC/C(=C(/CC)c1ccc(O)cc1)c1ccc(O)cc1
1.27: normalised cell number [9, 16]
1.1: normalised cell number [9, 15]
inactive: insulin secretion stimulation [1] 0.8% | tube area decrease [3] 20.8% | GLP1 secretion stimulation [4] 16.6% | inhibition [8] 8.9% | red/green cell ratio (normalised) [9] 1.15 | outcome [10] | outcome [12] | outcome [13]
active: viability decrease [2] 90.8% | inhibition of viability [5] 94.3% | viability decrease (inhibition) [6] 97.7% | viability decrease (inhibition) [7] 98.4%

Nc1ccc(S(=O)(=O)Nc2ccccn2)cc1
0.99: normalised cell number [9, 15]
1.47: normalised cell number [9, 16]
inactive: insulin secretion stimulation [1] -2.8% | viability decrease [2] -1.3% | tube area decrease [3] 7.9% | GLP1 secretion stimulation [4] -3.8% | inhibition of viability [5] -12% | viability decrease (inhibition) [6] 17.6% | viability decrease (inhibition) [7] -7.25% | inhibition [8] 4.06% | red/green cell ratio (normalised) [9] 1.49 | outcome [14] | outcome [12]

O=c1oc2cc(O)ccc2s1
active: viability decrease (inhibition) [6] 3.7%
1 and 0.88: normalised cell number [9, 16]
inactive: insulin secretion stimulation [1] 2.9% | viability decrease [2] -9.5% | tube area decrease [3] 11.8% | GLP1 secretion stimulation [4] -4.3% | inhibition of viability [5] -4.7% | viability decrease (inhibition) [7] 10.2% | inhibition [8] 11.7% | red/green cell ratio (normalised) [9] 0.91 and 0.99 | outcome [14] | outcome [12] | outcome [11] | outcome [13]
1.1 and 0.89: normalised cell number [9, 15]

Nc1ccc(S(=O)(=O)Nc2ccnn2-c2ccccc2)cc1
0.9: normalised cell number [9, 16]
inactive: insulin secretion stimulation [1] -1.3% | viability decrease [2] -8.8% | tube area decrease [3] -4.8% | GLP1 secretion stimulation [4] 3.3% | inhibition of viability [5] -9.2% | viability decrease (inhibition) [6] 6.4% | viability decrease (inhibition) [7] -3.95% | inhibition [8] -9.54% | red/green cell ratio (normalised) [9] 0.85 | outcome [14] | outcome [12] | outcome [11]
1.05: normalised cell number [9, 15]

CCCCOc1ccc(CC(=O)NO)cc1
0.61: normalised cell number [9, 16]
active: AC50 [14] 23.5 µM | AC50 [11] 20.9 µM
inactive: insulin secretion stimulation [1] 10.6% | viability decrease [2] 24.3% | tube area decrease [3] -1.4% | GLP1 secretion stimulation [4] -1.1% | inhibition of viability [5] 12.7% | viability decrease (inhibition) [6] 35.2% | viability decrease (inhibition) [7] 11.6% | inhibition [8] -6.77% | red/green cell ratio (normalised) [9] 1.05 | outcome [13]
0.59: normalised cell number [9, 15]

Cc1onc(-c2ccccc2Cl)c1C(=O)N[C@@H]1C(=O)N2[C@@H]1SC(C)(C)[C@@H]2C(=O)O
inactive: insulin secretion stimulation [1] -0.3% | viability decrease [2] -27.7% | tube area decrease [3] 12.2% | GLP1 secretion stimulation [4] -1% | inhibition of viability [5] 19.2% | viability decrease (inhibition) [6] -3.3% | viability decrease (inhibition) [7] -0.7% | inhibition [8] -7.26% | red/green cell ratio (normalised) [9] 1.1 | outcome [14] | outcome [11]
1.34: normalised cell number [9, 15]
1.48: normalised cell number [9, 16]

CS(=O)(=O)c1ccc([C@@H](O)[C@@H](CO)NC(=O)C(Cl)Cl)cc1
active: tube area decrease [3] 42.1%
inactive: insulin secretion stimulation [1] 1% | viability decrease [2] -30.5% | GLP1 secretion stimulation [4] 0.4% | inhibition of viability [5] 2% | viability decrease (inhibition) [6] -9.6% | viability decrease (inhibition) [7] -4% | inhibition [8] -8.02% | red/green cell ratio (normalised) [9] 0.94 | outcome [14] | outcome [12] | outcome [11]
1.06: normalised cell number [9, 16]
1.12: normalised cell number [9, 15]

CCOC(=O)[C@H](CCc1ccccc1)N[C@@H](C)C(=O)N1CCC[C@H]1C(=O)O
inactive: insulin secretion stimulation [1] 0.7% | viability decrease [2] 1.3% | tube area decrease [3] -1.3% | GLP1 secretion stimulation [4] 19.8% | inhibition of viability [5] -3.77% | viability decrease (inhibition) [6] 12.5% | viability decrease (inhibition) [7] 3.4% | inhibition [8] -2.48% | red/green cell ratio (normalised) [9] 0.88 | outcome [14] | outcome [12] | outcome [11] | outcome [13]
0.99: normalised cell number [9, 16]
1.12: normalised cell number [9, 15]

CCCc1cc(C(N)=S)ccn1
1.14: normalised cell number [9, 15]
inactive: insulin secretion stimulation [1] -1.7% | viability decrease [2] -13.4% | tube area decrease [3] 1% | GLP1 secretion stimulation [4] -0.6% | inhibition of viability [5] 6.7% | viability decrease (inhibition) [6] 5.3% | viability decrease (inhibition) [7] -3.5% | inhibition [8] 3.48% | red/green cell ratio (normalised) [9] 0.84 | outcome [10] | outcome [12] | outcome [13]
0.96: normalised cell number [9, 16]

Nc1ncnc2c1ncn2[C@@H]1O[C@H](CO)[C@@H](O)[C@H]1O
0.94: normalised cell number [9, 16]
inactive: insulin secretion stimulation [1] 2.7% | viability decrease [2] 41.9% | tube area decrease [3] 30.3% | GLP1 secretion stimulation [4] -0.1% | inhibition of viability [5] 33.7% | viability decrease (inhibition) [6] 27% | viability decrease (inhibition) [7] 19.1% | inhibition [8] 2.2% | red/green cell ratio (normalised) [9] 1.15
0.81: normalised cell number [9, 15]
active: AC50 [14] 18.7 µM | AC50 [12] 0.935 µM

Cc1cccc(N(C)C(=S)Oc2ccc3ccccc3c2)c1
1.22: normalised cell number [9, 15]
inactive: insulin secretion stimulation [1] 0.4% | tube area decrease [3] -39% | GLP1 secretion stimulation [4] -2.7% | viability decrease (inhibition) [6] 35.1% | inhibition [8] 6.26% | red/green cell ratio (normalised) [9] 1.19 | outcome [12] | outcome [13]
1.46: normalised cell number [9, 16]
active: viability decrease [2] 50% | inhibition of viability [5] 58.6% | viability decrease (inhibition) [7] 56.8%

Reference: PubChem BioAssay
